# 12-LOX inh = Primary qHTS assay for inhibitors of human arachidonate 12S-lipoxygenase (ALOX12): Round 2 | Polyunsaturated fatty acid lipoxygenase ALOX12 (Homo sapiens), P18054 | purified 12hLO, xylenol orange hydroperoxide absorbance | Potency, µM (highest dose often 108 µM), without a hit: at the top dose activity change, negative = inhibition, hits mostly inhibitors | actives 1.1% (n = 580,000)
#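 Purified human 12hLO at 150 nM in 25 mM Hepes, 0.01% Triton X-100, pH 7.0, preincubated 15 min at room temperature with compound. Reaction started with 40 uM arachidonic acid, 30 min at room temperature. Hydroperoxide measured by Fe-xylenol orange, 573/405 nm absorbance ratio.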
# TDP1 cell CPT = qHTS for Inhibitors of human tyrosyl-DNA phosphodiesterase 1 (TDP1): qHTS in cells in presence of CPT. actives 12% (n = 420,000). Potency, µM (doses to about 46.2 µM), for the others: at the top dose activity change, negative = growth inhibition, hits mostly inhibitors. AID 686979, 2013. chicken DT40 Tdp1-/-;hTDP1 cells + 20 nM CPT, ATP luminescence, 48 h; note: nearly all actives have a fitted effect of over 55% in size
#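 Chicken DT40 Tdp1-/- cells complemented with human TDP1, 400 cells/well, exposed to compounds plus 20 nM camptothecin for at least 48 h at 37 C; viability read as ATP content by CellTiter-Glo luminescence.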
# RORg inh = qHTS for inhibitors of ROR gamma transcriptional activity. Drosophila S2 Gal4-RORgamma UAS-luciferase reporter, 20 h. Potency, µM (titrated, usually from 53.6 µM), inactives show at the highest dose activity change, negative = inhibition, most hits filed as inhibitors. actives 5.4% (n = 310,000). AID 2551, 2010; note: nearly all actives have a fitted effect of over 60% in size
# Target sequence (P51450 whole entry, looked up, the tested form may be a part): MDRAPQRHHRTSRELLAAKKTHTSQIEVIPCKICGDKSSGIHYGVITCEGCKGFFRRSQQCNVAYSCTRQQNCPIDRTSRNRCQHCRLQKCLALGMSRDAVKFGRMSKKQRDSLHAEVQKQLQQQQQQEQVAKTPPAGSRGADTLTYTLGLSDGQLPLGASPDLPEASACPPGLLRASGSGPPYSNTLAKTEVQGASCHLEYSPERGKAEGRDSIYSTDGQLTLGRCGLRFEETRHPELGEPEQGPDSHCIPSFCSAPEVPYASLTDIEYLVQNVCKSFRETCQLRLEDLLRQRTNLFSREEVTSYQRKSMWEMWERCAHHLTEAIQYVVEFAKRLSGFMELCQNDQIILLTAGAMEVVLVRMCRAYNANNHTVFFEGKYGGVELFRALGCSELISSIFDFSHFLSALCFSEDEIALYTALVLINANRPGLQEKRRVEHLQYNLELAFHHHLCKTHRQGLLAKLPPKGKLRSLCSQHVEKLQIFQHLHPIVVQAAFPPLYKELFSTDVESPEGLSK
#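 Read-out: Photinus luciferase luminescence; inhibitors lower reporter signal. Insect Schneider cells with Gal4-ROR gamma fusion under metallothionein promoter, UAS reporter; 700 uM final copper sulfate induction, 20 hr, ambient temperature.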
# ELG1 repair inh = qHTS screen for small molecules that inhibit ELG1-dependent DNA repair in human embryonic kidney (HEK293T) cells expressing luciferase-tagged ELG1. HEK293T ELG1-luciferase reporter, luminescence, 16 h; DNA damage induced by 5-fluorouridine. Potency, µM (series often up to 46.1 µM), without a hit: at the top dose activity change, negative = inhibition, usual class: inhibitors. actives 2.3% (n = 330,000); note: nearly all actives have a fitted effect of over 55% in size
#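 5-Fluorouridine DNA damage + compound/DMSO, 2,000 cells/well, 16 h, 37 °C/5% CO2. ONE-Glo, 30 min RT, luminescence. Readout = decrease in reporter signal.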
# TDP1 cell noCPT = qHTS for Inhibitors of human tyrosyl-DNA phosphodiesterase 1 (TDP1): qHTS in cells in absence of CPT | DT40 Tdp1-/- hTDP1 cells, no CPT, ATP luminescence, 48 h | Potency, µM (series often up to 46.2 µM), for the others: at the top dose activity change, negative = growth inhibition, actives largely listed as inhibitors | actives 15% (n = 420,000); note: nearly all actives have a fitted effect of over 55% in size
#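 Compound effects on proliferation are scored in DT40 Tdp1-/-;hTDP1 cells in the absence of CPT. ATP levels (CellTiter-Glo luminescence) are recorded after a ≥48 hr, 37 °C incubation.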
# Gal4-VP16 FLuc = VP16 counterscreen qHTS for inhibitors of ROR gamma transcriptional activity; AID 2546, 2010; Potency, µM (titrated, usually from 53.6 µM), without a hit: top-dose activity, negative = inhibition, actives largely listed as inhibitors; actives 3.5% (n = 310,000); Drosophila S2 Gal4-VP16 UAS-luciferase, luminescence, 20 h;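 note: Gal4-VP16 expression switched on by copper sulfate through the metallothionein promoter; nearly all actives have a fitted effect of over 50% in size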
# Active calls of the source: *; ? = inconclusive; / = no result given; [ ] = remark or other dose. Rows were chosen to be rich in hits. Some 15% of all compounds tested hit in one or more screens of this group. Calls come from the whole dose curve; as a rule, active = well fitted curve in the direction sought with a large enough effect; inconclusive = small, poorly fitted or top-dose-only effect, or another doubt; inactive = no such curve, though single readings can be large; an effect the other way counts as inactive or inconclusive. % is set by controls: 0 for no effect and ±100 for the full control effect; potency is the fitted concentration of half-maximal effect.
SMILES,12-LOX inh,TDP1 cell CPT,RORg inh,ELG1 repair inh,TDP1 cell noCPT,Gal4-VP16 FLuc
CCCCN(CCCC)c1ccc(C=Nc2ccc(/C=C/c3ccnc4ccccc34)cc2)cc1C,/,11µM*,/,/,10µM*,/
COc1cc2c(cc1OC)CN(C(=O)CN1CCN(S(=O)(=O)c3ccc(C)c(C)c3)CC1)CC2,?,23µM*,-4%,-26%,13µM*,-1%
O=C(Cn1cnc2ccccc2c1=O)N1CCN(c2ccc(Cl)cc2)CC1,-14%,/,/,/,/,/
CC(C)(C)CN1CCC2(CC1)Cc1ccccc1CNC2=O,1%[6.33 µM],/,/,/,/,/
CN(C(=O)Cc1cccc2cccnc12)C1CCS(=O)(=O)C1 (stereo not drawn),1%,/,/,/,/,/
C[C@@H](NCC1CC1)c1onc(-c2ccc(Cl)cc2)c1C(=O)O,-8%[176 µM],/,/,/,/,/
Cc1occc1C(=O)NNC(=O)COc1ccc(Br)cc1Br,-2%,-8%,16%,?,-13%,2%
Cc1ccccc1-c1cc(C(=O)NCc2ccc3c(c2)OCO3)n(CC2CC(c3cccnc3)=NO2)n1 (stereo not drawn),-12%,?,/,?,?,/
Nc1nc(-c2ccc(Br)cc2)cs1,45µM*,-10%,65%,?,-13%,1%
O=C(COC(=O)c1ccc(S(=O)(=O)N2CCCCCC2)cc1)Nc1ccc(Cl)cn1,-12%,/,/,/,/,/
COc1ccc(CCN(C)C(=S)NC(=O)c2ccc(F)cc2Cl)cc1OC,-10%,?,1.6µM*,?,?,4µM*
CCCc1ccc(C(=O)CSc2nc(CN3CCOCC3)nc3ccccc23)cc1,3%,/,/,/,/,/
Cc1ccc(C(=O)c2c(NC(=O)c3ccccc3C)sc(C)c2C)cc1,?,?,6%,16%,?,17%
COc1ccc2cnn(CC(=O)Nc3ccc(F)c(Cl)c3)c(=O)c2c1OC,20%,/,/,/,/,/
O=S(=O)(Nc1ccc(NS(=O)(=O)c2ccccc2)c2ccccc12)c1ccccc1,-19%,-17%,/,/,?,/
O=C(CSc1nnc(SCc2cccc3ccccc23)s1)N/N=C/c1c[nH]c2ccccc12,-16%,?,-29%,?,16µM*,-7%
CC1Cc2ccccc2N1c1ncnc(N)c1[N+](=O)[O-] (stereo not drawn),0%,4.1µM*,4.5µM*,1.5µM*,1.5µM*,?
Cc1ccc(C(=O)Nc2nc(COc3ccccc3)cs2)s1,-20%,?,10µM*,/,?,-15%
O=C(NCCN1CCOCC1)c1cc(-c2ccco2)on1,26%,15µM*,-18%,?,15µM*,10%
CSCc1nc(CNc2nc(C3CCCC3)nc3c2cnn3C)cs1,19%,/,/,/,/,/
Nc1nonc1-n1nnc(C(=O)N/N=C/c2cccnc2)c1CSc1ccc(Cl)cc1,-6%,23µM*,26%,-8%,?,-10%
COc1cc(C(=O)NCC(c2cccs2)N2CCc3ccccc32)cc(OC)c1OC (stereo not drawn),-4%,?,/,?,21µM*,/
COc1ccc2c(c1)c(C(C)=O)c(C)n2CCc1ccccc1,?,?,73%,8.2µM*,?,-19%
CCOC(=O)c1cnc2c(Cl)cccc2c1Nc1ccc(OC)cc1,-11%,/,/,/,/,/
CCn1c(=N)n(CCOc2ccc(Br)cc2)c2ccccc21,?,5.8µM*,/,/,5.2µM*,/
SMILES,12-LOX inh,TDP1 cell CPT,RORg inh,ELG1 repair inh,TDP1 cell noCPT,Gal4-VP16 FLuc
Cc1nn(-c2ccccc2)c(Oc2ccccc2)c1CCC(=O)NCC1CCCO1 (stereo not drawn),5%,/,/,/,/,/
COc1cc(C(=O)Nc2ccc3c(c2)ncn3C)cc(OC)c1OC,-1%,4.1µM*,-17%,?,2.9µM*,-2%
Cc1cccc(OCC(=O)Nc2ccc3c(c2)N(C)C(=O)c2ccccc2S3)c1,-5%,10µM*,/,/,10µM*,/
O=C(CSCc1cnn(-c2ccccc2)c1-n1cccc1)NCc1cccc(Cl)c1,-12%,16µM*,/,/,23µM*,/
CC(=O)N1CC2(CCCN(Cc3ccccn3)C2)Cc2ccccc21 (stereo not drawn),0%[6.33 µM],/,/,/,/,/
CC(CCC(=O)NN)C1CCC2C3CCC4CC(O)CCC4(C)C3CCC12C (stereo not drawn),-16%,1%,/,/,26µM*,/
CC(C)C1C(=O)N(Cc2cn(CCC3OCCCO3)nn2)CCS(=O)(=O)N1Cc1ccc(-c2ccc(Cl)cc2)cc1 (stereo not drawn),2%,?,/,/,23µM*,/
O=C(Nc1ccc(C(F)(F)F)cc1)N1CCN(c2ccnc3cc(Cl)ccc23)CC1,98%,23µM*,3%,?,16µM*,-8%
CC(=O)Nc1ccc(-c2ccnc3c2CC(C(=O)Nc2ccc4c(c2)OCO4)O3)cc1 (stereo not drawn),-4%,6.5µM*,/,/,8.2µM*,/
Cc1cc(C(=O)CCC(=O)NC2CCCCC2)c(C)s1,52%,/,/,/,/,/
FC(F)(F)Oc1ccc(-c2cnc([C@@H]3COCCN3C3CCOCC3)[nH]2)cc1,27%[176 µM],/,/,/,/,/
CCn1c(C)cc(C(=O)CN2C(=O)c3ccccc3S2(=O)=O)c1C,-3%,3%,/,?,-9%,/
CC1(C)N=C(N)N=C(N)N1c1ccc(OCCCOc2ccccc2)c(Cl)c1,10%,1.8µM*,31%,2.6µM*,2.3µM*,-11%
O=C1COc2ccc(-c3cc(-c4ccccc4)c4c(n3)-c3cc(Cl)ccc3OC4)cc2N1,-1%,3.3µM*,/,/,1.2µM*,/

# Source: PubChem BioAssay (National Center for Advancing Translational Sciences (NCATS))
